Screening results deposited in PubChem BioAssay by National Center for Advancing Translational Sciences (NCATS).
The list is not random: actives were taken first. Their share in the collection is about 5.3%.
Six1-Eya2 inh = inhibitors of human Six1/Eya2 interaction; 360,000 compounds, 0.56% hits; activity change, % (no concentration beside the values); AID 651725; AlphaScreen GST-Six1/His-Eya2 binding, biochemical; stronger effect = lower value; in the data active = activity change below about -65%; inconclusive = mostly about -30% to -63%; also: % is scaled to controls: 0 for no effect and ±100 for the full control effect
Target sequence (O00167 whole entry, looked up): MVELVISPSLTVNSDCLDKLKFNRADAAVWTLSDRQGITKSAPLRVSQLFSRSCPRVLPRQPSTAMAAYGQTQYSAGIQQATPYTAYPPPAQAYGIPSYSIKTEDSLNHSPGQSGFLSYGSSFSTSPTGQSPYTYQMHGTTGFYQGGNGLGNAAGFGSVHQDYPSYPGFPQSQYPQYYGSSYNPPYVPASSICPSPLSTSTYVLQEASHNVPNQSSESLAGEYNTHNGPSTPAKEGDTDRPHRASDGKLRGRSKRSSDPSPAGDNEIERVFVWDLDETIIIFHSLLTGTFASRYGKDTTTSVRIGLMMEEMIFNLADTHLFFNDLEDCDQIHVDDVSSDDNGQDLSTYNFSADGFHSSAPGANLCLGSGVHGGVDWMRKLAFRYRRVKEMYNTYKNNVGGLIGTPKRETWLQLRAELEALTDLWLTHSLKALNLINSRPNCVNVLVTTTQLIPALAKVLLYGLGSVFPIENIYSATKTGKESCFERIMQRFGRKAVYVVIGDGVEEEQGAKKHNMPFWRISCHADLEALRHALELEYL
Target sequence (Q15475 whole entry, looked up): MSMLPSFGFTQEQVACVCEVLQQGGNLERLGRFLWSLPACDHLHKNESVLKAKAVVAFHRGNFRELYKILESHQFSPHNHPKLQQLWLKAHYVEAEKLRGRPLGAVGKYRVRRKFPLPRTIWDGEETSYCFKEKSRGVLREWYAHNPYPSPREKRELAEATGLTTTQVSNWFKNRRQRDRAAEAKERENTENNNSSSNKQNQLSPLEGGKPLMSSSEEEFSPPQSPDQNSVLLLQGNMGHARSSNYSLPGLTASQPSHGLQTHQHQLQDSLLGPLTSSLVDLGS
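GST-Six1 + His-Eya2 (5X stock: 250/500 nM); Tris pH 8.0, 300 mM NaCl, 0.05% BSA, 0.02% Tween 20; GSH donor/Ni acceptor beads; 1 h 37 °C dark; AlphaScreen readout.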
TDP1 inh = TDP1 (human) enzyme inhibition; recombinant TDP1, AlphaScreen DNA substrate cleavage; Potency, µM (top dose mostly 130 µM), for inactives: at the highest dose activity change, negative = inhibition, usual class: inhibitors; 350,000 compounds, 0.28% hits; also: potency is read from the fitted curve at half-maximal effect; % is scaled to controls: 0 for no effect and ±100 for the full control effect; nearly all actives have a fitted effect of over 40% in size
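Recombinant E. coli-expressed Tdp1 (1 nM) preincubated with compound 15 min at RT, then 5'-biotin/3'-phosphotyrosine-FITC DNA substrate (15 nM) added for 5 min. AlphaScreen beads (10 ug/ml) added, 10 min RT; tyrosine-FITC cleavage read as signal loss.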
JMJD2A Tudor = inhibitors of human JMJD2A Tudor domain | O75164 | 390,000 compounds, 4.4% hits | Potency, µM (highest dose often 114 µM), for the others: at the top dose activity change, negative = inhibition, most hits filed as inhibitors | AlphaScreen JMJD2A-Tudor / H3K4me3 peptide binding | AID 504339; also: potency is read from the fitted curve at half-maximal effect; % is scaled to controls: 0 for no effect and ±100 for the full control effect; nearly all actives have a fitted effect of over 50% in size
BAZ2B inh = inhibitors of human BAZ2B bromodomain; AlphaScreen BAZ2B-H3K14Ac peptide displacement; Q9UIF8; Potency, µM (top dose mostly 114 µM), without a hit: at the highest dose activity change, negative = inhibition, actives largely listed as inhibitors; 360,000 compounds, 4.4% hits; also: potency is read from the fitted curve at half-maximal effect; % is scaled to controls: 0 for no effect and ±100 for the full control effect; nearly all actives have a fitted effect of over 60% in size
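Multi-concentration screen (max 110 uM) measuring displacement of acetylated histone H3 peptide from BAZ2B by AlphaScreen, using 50 nM protein, 50 nM peptide and 10 ug/mL streptavidin donor plus Ni-chelate acceptor beads.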
CtBP-E1A blk = inhibitors of CtBP/E1A interaction; AlphaScreen GST-E1A/His-CtBP binding, 1536-well; stronger effect = lower value; activity change, % (no concentration beside the values); 340,000 compounds, 0.49% hits; in the data active = activity change below about -65%; inconclusive = mostly about -30% to -63%; also: % is scaled to controls: 0 for no effect and ±100 for the full control effect
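Homogeneous bead-based format: GST-tagged E1A captured on glutathione donor beads, His-tagged CtBP on nickel acceptor beads; compounds precede bead addition by 2 h at 37 °C.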
HP1b chromo inh = blocks HP1-beta chromodomain binding to methylated histone tails. P83916. AlphaScreen HP1-beta / biotin-H3K9me3 peptide binding. Potency, µM (highest dose often 114 µM), inactives show top-dose activity change, negative = inhibition, most hits filed as inhibitors. 390,000 compounds, 0.56% hits. AID 540317; also: potency is read from the fitted curve at half-maximal effect; nearly all actives have a fitted effect of over 70% in size
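HP1-beta protein (50 nM final) preincubated 30 min at room temperature with biotinylated H3(1-18)K9me3 peptide (50 nM) in PBS pH 7.4, 0.01% Tween-20, then compound added for 30 min. AlphaScreen streptavidin donor/nickel chelate acceptor beads (10 ug/mL final), 30 min dark, luminescence read.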
Numbers without * were called inactive; ? = inconclusive; / = no result given; [ ] = another dose, or the depositor's remark. Unless noted, calls follow the shape of the dose curve; as a rule, active = well fitted inhibition curve with a large enough effect; inconclusive = small, poorly fitted or top-dose-only effect; inactive = no such curve, though single readings can be large or run the other way.

SMILES | Six1-Eya2 inh | TDP1 inh | JMJD2A Tudor | BAZ2B inh | CtBP-E1A blk | HP1b chromo inh
Cc1cccc(C(=O)n2nc(-c3ccco3)nc2NCc2ccccc2)c1 | / | 7.4% | 18.1% | 0.5% | / | 3.7%
O=C(CCC(=O)NNC(=O)COc1ccc(Br)cc1)NCc1ccccc1 | 8.2 | -5.1% | -3.0%[11.4 µM] | -12.8% | / | 57.0%
NS(=O)(=O)c1ccc(CCNS(=O)(=O)c2ccccc2)cc1 | 4.4 | 3.1% | -5.6% | -4.6% | -8.5 | 25.7%
C#CCOCCOCCOCCNc1nc(N2CCN(C(=O)[C@H](CCC(=O)O)n3cc(C(N)CC(C)C)nn3)CC2)nc(N2CCN(C(=O)[C@H](Cc3cc4ccccc4[nH]3)n3cc(C(N)CC(C)C)nn3)CC2)n1 (stereo partly drawn) | -13.3 | 3.8% | ? | 50.1µM* | -15.2 | 11.6%
COC(=O)c1cc(-c2ccccc2)sc1N | -26.9 | 5.6% | ? | ? | -15.9 | ?
CCN=c1scc(-c2ccc3c(c2)NC(=O)CO3)n1N=C1CCCC1 | -23.7 | 10.5% | ? | 50.1µM* | -26.1 | ?
CC(Oc1cccc(Cl)c1)C(=O)Nc1nc(-c2ccccn2)cs1 (stereo not drawn) | ? | -1.5% | 50.1µM* | 56.2µM* | -73.9* | 50.7%
c1cc2c3c(c1)c1c(n3CCNC2)CCCC1 | / | 21.4% | / | / | / | /
Cc1ccc(C)c(NC(=S)NCCc2ccc(F)cc2)c1 | -9.3 | 2.7% | -29.7% | -3.5% | / | 0.7%
NNc1nc(Nc2ccccc2)nc(N2CCCCC2)n1 | -13.7 | 7.0% | ? | 79.4µM* | 6.6 | 18.5%
Cc1noc(/C=C/c2ccccc2F)c1S(=O)(=O)N1CCC(C(=O)Nc2ccc(C#N)cc2)CC1 | / | 6.5% | -14.4% | -4.5% | / | 19.9%[57 µM]
Oc1c(CN2CCOCC2)cc(-c2ccccc2)cc1CN1CCOCC1 | -7.2 | 2.0% | -24.9% | -37.2% | -1.7 | 21.1%
O=c1c2c(-c3ccccc3)csc2ncn1/N=C/c1cccc([N+](=O)[O-])c1O | ? | 6.9% | 79.4µM* | 50.1µM* | -72.2* | -15.6%
C/C(=N\NC(=S)Nc1ccc(F)cc1)c1ccc2c(c1)OCCO2 | ? | 8.9% | 31.6µM* | 35.5µM* | 23.3 | ?
CC1=Nn2c(nnc2-c2ccccc2F)SC1 | 2.5 | 2.3% | -16.2% | 2.0% | -2.0 | 22.9%
Cc1ncc(CO)c(/C=N/NC(=S)Nc2cccc(Cl)c2)c1O | -18.5 | 2.7% | 56.2µM* | 12.6µM* | / | ?
COc1cc(/C=C2/C(=N)N3C(=NC2=O)SN=C3S(C)(=O)=O)ccc1OS(=O)(=O)c1ccccc1 | / | -9.2% | / | 50.1µM* | / | /
C[C@]12CC[C@@H]3c4ccc(O)cc4CC[C@H]3[C@@H]1CCC2OC(=O)CCC1CCCC1 (stereo partly drawn) | / | 4.3% | / | / | / | /
Cc1ccc(NS(=O)(=O)c2cc3c(cc2-c2ccccc2)NC(=O)CO3)cc1C | / | -0.3% | -29.3% | / | / | /
CN1C(=O)C(N=Nc2ccc([N+](=O)[O-])cc2)SC1=S (stereo not drawn) | ? | / | 22.4µM* | / | -23.7 | ?
NC(=O)CSc1ncc2c(n1)-c1ccccc1N(Cc1ccc(Cl)cc1)S2(=O)=O | / | 2.6% | -18.8% | -0.3% | / | -6.9%
COc1ccc(CN(CCCN2CCOCC2)C(=O)Nc2cccc(Cl)c2)cc1OC | -11.1 | 1.0% | -16.5% | -34.1% | -4.7 | -3.8%
CCOC(=O)c1cnc2c(-c3ccccc3)cnn2c1N | 3.5 | 5.9% | -12.1% | 0.6% | -3.9 | 15.3%
COc1cc(CNn2c(C)n[nH]c2=S)cc(Cl)c1OCC(=O)NC(C)(C)C | -2.1 | / | 56.2µM* | -6.8% | 0.0 | 51.9%
CCCCn1c(CNC(=O)C23CC4CC(CC(C4)C2)C3)nnc1SCC(=O)Nc1ccc(F)cc1 | / | 3.5% | -20.9% | -13.9% | / | 21.2%
SMILES | Six1-Eya2 inh | TDP1 inh | JMJD2A Tudor | BAZ2B inh | CtBP-E1A blk | HP1b chromo inh
O=C(O)CN1CCc2ccccc2C1 | 16.5 | -6.1% | 28.2µM* | -4.6% | -17.3 | -22.5%
COc1ccc2sc(N(CCN(C)C)C(=O)c3ccc4ccccc4c3)nc2c1 | -6.8 | 9.3% | 39.8µM* | ? | / | -13.8%[57 µM]
CCSC1=NS(=O)(=O)c2ccccc21 | / | / | -5.0% | / | / | /
Cc1ccc(CCNC(=O)C(NS(=O)(=O)c2ccc3c(c2)oc(=O)n3C)C(C)C)cc1 (stereo not drawn) | / | -4.6% | -8.4% | -8.1% | / | 14.0%
CCC(=O)n1nc(-c2ccccc2)nc1NCc1ccccc1 | 1.9 | 1.1% | 67.9% | 90.7% | 9.2 | 138.0%
COc1ccccc1N1CCN(S(=O)(=O)c2c(C)nc3sccn3c2=O)CC1 | / | 2.6% | -8.4% | -11.4% | / | 9.5%
O=C(c1ccc2c(c1)N(Cc1ccc(Cl)cc1)C(=O)c1ccccc1S2(=O)=O)N1CCc2ccccc21 | / | 0.0% | -20.5% | -31.9% | / | 27.3%
O=S1(=O)N=C(SCCO)c2ccccc21 | 10.6 | 6.9% | ? | ? | 7.7 | 35.0%
CC(=O)c1sc2nc(-c3cccs3)ccc2c1N | 4.7 | 5.3% | 25.1µM* | 2.2% | 1.8 | -3.5%
CCOCCCn1c(=N)c(C(N)=S)cc2c(=O)n3cccc(C)c3nc21 | -22.0 | 4.6% | 79.4µM* | ? | -28.7 | -22.8%
Cc1c(CNCCCc2ccccc2)c(C(=O)O)c(C)n1Cc1ccc(Cl)cc1 | / | 2.5% | ? | ? | / | -5.3%
C=CCNC(=O)C1CC(=O)N(c2ccc(OCC(=O)Nc3ccc(Cl)cc3)cc2)C1 (stereo not drawn) | 7.2 | / | 70.8µM* | 2.7% | -1.8 | 9.2%
COc1cccc(CN(C)C(=O)c2cccc(S(=O)(=O)N3CCN(Cc4ccccc4)CC3)c2)c1OC | -12.0 | 0.2% | -17.9% | ? | -2.9 | 15.3%
O=C(COC(=O)c1ccc2ncsc2c1)NC(=O)c1ccccc1 | 7.1 | / | 25.1µM* | 79.4µM* | -4.3 | -8.7%
c1ccc2[nH]c(SN3CCOCC3)nc2c1 | / | 8.4% | / | 20µM* | / | /
COCCNCCCCOc1ccc(C)cc1[N+](=O)[O-] | 15.5 | -8.1% | 2.82µM* | 56.2µM* | -6.2 | -20.8%
CCn1cc(C(=O)O)c(=O)c2cc(F)c(N3CCN(C(=S)NC(=O)c4c(OC)cccc4OC)CC3)cc21 | -5.9 | -2.7%[0.0935 µM] | ? | 56.2µM* | -0.2 | 3.6%
CC1CCN(c2ccccc2NC(=O)c2ccc([N+](=O)[O-])o2)CC1 | -7.9 | / | -8.5% | -12.5% | -2.5 | 7.5%
COc1ccc(CN2C(=O)c3cccnc3C2O)cc1 (stereo not drawn) | 13.8 | -9.1% | ? | 39.8µM* | 9.9 | -23.5%
CN(C)c1ccc(C2C=C(c3ccc(Cl)cc3OC(F)F)Nc3ncnn32)cc1 (stereo not drawn) | -23.2 | 7.2% | 44.7µM* | ? | -8.4 | -25.4%
CCc1ccc(NC(=O)CN2CCN(c3ccc(OC)cc3)CC2)cc1 | -8.2 | / | ? | / | -20.7 | -13.2%
CCc1ccc(/C=C2/Sc3ccccc3N(CC(=O)NCCCN3CCOCC3)C2=O)cc1 | -9.1 | 9.3% | ? | 35.5µM* | / | -9.0%[57 µM]
